Measurements taken from the supplement of paper PMC12645437, “Orthogonal IMiD-Degron Pairs Induce Selective Protein Degradation in Cells” (ACS Chemical Biology, 2025).
Over roughly 8,300 sequences, “log2 fold change of degron read counts, EGFP-low vs EGFP+ sorted cells (limma voom), compound-induced degradation” has its median near -1.1; the highest 2% begin near 3.2. Only a selection was taken, and the highest values are over-represented in it overall.

Target: T1, CRBN, Q96SW2
T1 chain: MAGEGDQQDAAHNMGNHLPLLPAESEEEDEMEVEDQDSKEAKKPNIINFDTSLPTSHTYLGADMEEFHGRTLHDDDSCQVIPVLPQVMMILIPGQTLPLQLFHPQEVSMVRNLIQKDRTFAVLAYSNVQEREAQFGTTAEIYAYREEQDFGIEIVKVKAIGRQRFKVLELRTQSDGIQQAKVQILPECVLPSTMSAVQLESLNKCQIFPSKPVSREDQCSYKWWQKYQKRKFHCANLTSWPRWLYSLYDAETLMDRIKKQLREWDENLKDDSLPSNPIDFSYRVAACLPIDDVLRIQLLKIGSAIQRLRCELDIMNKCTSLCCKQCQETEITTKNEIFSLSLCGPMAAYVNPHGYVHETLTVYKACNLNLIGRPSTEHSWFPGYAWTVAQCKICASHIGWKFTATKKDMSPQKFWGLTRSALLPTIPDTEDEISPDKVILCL
Assay: log2 fold change of degron read counts, EGFP-low vs EGFP+ sorted cells (limma voom), compound-induced degradation; higher = more compound-induced degradation of the degron-EGFP fusion; degrons are variants of IKZF1/3 zinc finger 2; compound dose not given here
Conditions: Jurkat, 18 h

[1] = compound: compound 19 (5-tert-butyl-thalidomide)
[2] = compound: compound 22 (5-morpholino-thalidomide)
[3] = compound: compound 33 (diphenyl IMiD analogue)
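Also: pooled lentiviral library of zinc finger degron-EGFP fusions in mCherry-positive Jurkat cells, FACS-sorted after compound exposure, with degron abundance counted by next-generation sequencing.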

FCCEQCGANFTQKGNLLRHIKL [46F_47C_49E_50Q_52G_53A_54N_55F_67L_, Q9UKT9]
log2 fold change of degron read counts [1]: -1.5
log2 fold change of degron read counts [2]: -1.89
log2 fold change of degron read counts [3]: -0.599
log2 fold change of degron read counts (compound: thalidomide): -1.3

FHCPICGHPFTQKGNLLRHIKL [46F_47H_49P_50I_52G_53H_54P_55F_67L_, Q9UKT9]
log2 fold change of degron read counts [1]: 0.356
log2 fold change of degron read counts [2]: -0.486
log2 fold change of degron read counts [3]: 1.11
log2 fold change of degron read counts (compound: thalidomide): -0.0778

LFCEICGFMCTQKGNLLRHIKL [46L_47F_49E_50I_52G_53F_54M_55C_67L_, Q9UKT9]
log2 fold change of degron read counts [1]: 3.2
log2 fold change of degron read counts [2]: 3.12
log2 fold change of degron read counts [3]: 1.56
log2 fold change of degron read counts (compound: thalidomide): 1.17

FRCEICGRIFTQKGNLLRHIKL [46F_47R_49E_50I_52G_53R_54I_55F_67L_, Q9UKT9]
log2 fold change of degron read counts [1]: -2.12
log2 fold change of degron read counts [2]: -2.31
log2 fold change of degron read counts [3]: -0.593
log2 fold change of degron read counts (compound: thalidomide): -0.94

FSCNQCGAVFTQKGNLLRHIKL [46F_47S_49N_50Q_52G_53A_54V_55F_67L_, Q9UKT9]
log2 fold change of degron read counts [1]: -1.79
log2 fold change of degron read counts [2]: -1.84
log2 fold change of degron read counts [3]: -0.0126
log2 fold change of degron read counts (compound: thalidomide): -1.8

FGCEVCGAKFTQKGNLLRHIKL [46F_47G_49E_50V_52G_53A_54K_55F_67L_, Q9UKT9]
log2 fold change of degron read counts [1]: 3.69
log2 fold change of degron read counts [2]: 1.3
log2 fold change of degron read counts [3]: -1.12
log2 fold change of degron read counts (compound: thalidomide): 1.16

FMCEVCGAKFTQKGNLLRHIKL [46F_47M_49E_50V_52G_53A_54K_55F_67L_, Q9UKT9]
log2 fold change of degron read counts [1]: 0.0707
log2 fold change of degron read counts [2]: -0.168
log2 fold change of degron read counts [3]: 0.454
log2 fold change of degron read counts (compound: thalidomide): 0.604

FLCEVCGAKFTQKGNLLRHIKL [46F_47L_49E_50V_52G_53A_54K_55F_67L_, Q9UKT9]
log2 fold change of degron read counts [1]: 0.27
log2 fold change of degron read counts [2]: -1.55
log2 fold change of degron read counts [3]: -0.283
log2 fold change of degron read counts (compound: thalidomide): 1.49

FDCEVCGAKFTQKGNLLRHIKL [46F_47D_49E_50V_52G_53A_54K_55F_67L_, Q9UKT9]
log2 fold change of degron read counts [1]: 1.57
log2 fold change of degron read counts [2]: -0.744
log2 fold change of degron read counts [3]: -2.09
log2 fold change of degron read counts (compound: thalidomide): 0.993

FWCEVCGAKFTQKGNLLRHIKL [46F_47W_49E_50V_52G_53A_54K_55F_67L_, Q9UKT9]
log2 fold change of degron read counts [1]: 3.74
log2 fold change of degron read counts [2]: 3.86
log2 fold change of degron read counts [3]: 1.64
log2 fold change of degron read counts (compound: thalidomide): 1.54

FKCEVCGAKFTQKGNLLRHIKL [46F_47K_49E_50V_52G_53A_54K_55F_67L_, Q9UKT9]
log2 fold change of degron read counts [1]: -1.41
log2 fold change of degron read counts [2]: -3.28
log2 fold change of degron read counts [3]: -3.54
log2 fold change of degron read counts (compound: thalidomide): -1.57

FSCEVCGAKFTQKGNLLRHIKL [46F_47S_49E_50V_52G_53A_54K_55F_67L_, Q9UKT9]
log2 fold change of degron read counts [1]: 3.08
log2 fold change of degron read counts [2]: 1.75
log2 fold change of degron read counts [3]: -0.985
log2 fold change of degron read counts (compound: thalidomide): 1.45

FQCEVCGAKFTQKGNLLRHIKL [46F_47Q_49E_50V_52G_53A_54K_55F_67L_, Q9UKT9]
log2 fold change of degron read counts [1]: 0.414
log2 fold change of degron read counts [2]: 2.98
log2 fold change of degron read counts [3]: 0.135
log2 fold change of degron read counts (compound: thalidomide): 3.4

FRCEVCGAKFTQKGNLLRHIKL [46F_47R_49E_50V_52G_53A_54K_55F_67L_, Q9UKT9]
log2 fold change of degron read counts [1]: -0.518
log2 fold change of degron read counts [2]: -0.4
log2 fold change of degron read counts [3]: 0.471
log2 fold change of degron read counts (compound: thalidomide): 1.09

FACEVCGAKFTQKGNLLRHIKL [46F_47A_49E_50V_52G_53A_54K_55F_67L_, Q9UKT9]
log2 fold change of degron read counts [1]: 3.92
log2 fold change of degron read counts [2]: 2.02
log2 fold change of degron read counts [3]: -1.57
log2 fold change of degron read counts (compound: thalidomide): 0.889

FICEVCGAKFTQKGNLLRHIKL [46F_47I_49E_50V_52G_53A_54K_55F_67L_, Q9UKT9]
log2 fold change of degron read counts [1]: -0.59
log2 fold change of degron read counts [2]: 2.35
log2 fold change of degron read counts [3]: 0.972
log2 fold change of degron read counts (compound: thalidomide): 2.68

FECEVCGAKFTQKGNLLRHIKL [46F_47E_49E_50V_52G_53A_54K_55F_67L_, Q9UKT9]
log2 fold change of degron read counts [1]: 0.451
log2 fold change of degron read counts [2]: -1.55
log2 fold change of degron read counts [3]: -0.965
log2 fold change of degron read counts (compound: thalidomide): 2.59

FYCPQCGAHFTQKGNLLRHIKL [46F_47Y_49P_50Q_52G_53A_54H_55F_67L_, Q9UKT9]
log2 fold change of degron read counts [1]: 0.451
log2 fold change of degron read counts [2]: 1.45
log2 fold change of degron read counts [3]: 1.13
log2 fold change of degron read counts (compound: thalidomide): -0.932

FFCPQCGAEFTQKGNLLRHIKL [46F_47F_49P_50Q_52G_53A_54E_55F_67L_, Q9UKT9]
log2 fold change of degron read counts [1]: -0.388
log2 fold change of degron read counts [2]: -1.02
log2 fold change of degron read counts [3]: -0.943
log2 fold change of degron read counts (compound: thalidomide): -1.93

FMCPQCGAEFTQKGNLLRHIKL [46F_47M_49P_50Q_52G_53A_54E_55F_67L_, Q9UKT9]
log2 fold change of degron read counts [1]: -2.82
log2 fold change of degron read counts [2]: -2.55
log2 fold change of degron read counts [3]: 0.714
log2 fold change of degron read counts (compound: thalidomide): -1.49

FACEICGHVFTQKGNLLRHIKL [46F_47A_49E_50I_52G_53H_54V_55F_67L_, Q9UKT9]
log2 fold change of degron read counts [1]: -2.8
log2 fold change of degron read counts [2]: -3.22
log2 fold change of degron read counts [3]: -3.16
log2 fold change of degron read counts (compound: thalidomide): -2.72

FKCPVCGAYFTQKGNLLRHIKL [46F_47K_49P_50V_52G_53A_54Y_55F_67L_, Q9UKT9]
log2 fold change of degron read counts [1]: -2.09
log2 fold change of degron read counts [2]: -2.57
log2 fold change of degron read counts [3]: -2.35
log2 fold change of degron read counts (compound: thalidomide): -1.29

FDCDVCGADFTQKGNLLRHIKL [46F_47D_49D_50V_52G_53A_54D_55F_67L_, Q9UKT9]
log2 fold change of degron read counts [1]: -3.06
log2 fold change of degron read counts [2]: -3.05
log2 fold change of degron read counts [3]: -2.88
log2 fold change of degron read counts (compound: thalidomide): -2.92

FGCDVCGAVFTQKGNLLRHIKL [46F_47G_49D_50V_52G_53A_54V_55F_67L_, Q9UKT9]
log2 fold change of degron read counts [1]: -0.0514
log2 fold change of degron read counts [2]: -0.272
log2 fold change of degron read counts [3]: 0.863
log2 fold change of degron read counts (compound: thalidomide): -1.24

FICNQCGADFTQKGNLLRHIKL [46F_47I_49N_50Q_52G_53A_54D_55F_67L_, Q9UKT9]
log2 fold change of degron read counts [1]: -3.68
log2 fold change of degron read counts [2]: -3.02
log2 fold change of degron read counts [3]: -3.36
log2 fold change of degron read counts (compound: thalidomide): -3.07

FVCEVCGAKFTQKGNLLRHIKL [46F_47V_49E_50V_52G_53A_54K_55F_67L_, Q9UKT9]
log2 fold change of degron read counts [1]: 0.611
log2 fold change of degron read counts [2]: 1.89
log2 fold change of degron read counts [3]: 0.0419
log2 fold change of degron read counts (compound: thalidomide): 2.73

FYCEVCGAKFTQKGNLLRHIKL [46F_47Y_49E_50V_52G_53A_54K_55F_67L_, Q9UKT9]
log2 fold change of degron read counts [1]: 3.48
log2 fold change of degron read counts [2]: 3.66
log2 fold change of degron read counts [3]: 1.65
log2 fold change of degron read counts (compound: thalidomide): 1.54

FFCEVCGAKFTQKGNLLRHIKL [46F_47F_49E_50V_52G_53A_54K_55F_67L_, Q9UKT9]
log2 fold change of degron read counts [1]: 3.53
log2 fold change of degron read counts [2]: 3.42
log2 fold change of degron read counts [3]: 1.26
log2 fold change of degron read counts (compound: thalidomide): 1.64

FHCEVCGAKFTQKGNLLRHIKL [46F_47H_49E_50V_52G_53A_54K_55F_67L_, Q9UKT9]
log2 fold change of degron read counts [1]: 2.92
log2 fold change of degron read counts [2]: 1.93
log2 fold change of degron read counts [3]: -0.596
log2 fold change of degron read counts (compound: thalidomide): 0.387

FCCEVCGAKFTQKGNLLRHIKL [46F_47C_49E_50V_52G_53A_54K_55F_67L_, Q9UKT9]
log2 fold change of degron read counts [1]: 3.23
log2 fold change of degron read counts [2]: 2.43
log2 fold change of degron read counts [3]: -0.571
log2 fold change of degron read counts (compound: thalidomide): 2.71

FNCEVCGAKFTQKGNLLRHIKL [46F_47N_49E_50V_52G_53A_54K_55F_67L_, Q9UKT9]
log2 fold change of degron read counts [1]: 1.99
log2 fold change of degron read counts [2]: 0.318
log2 fold change of degron read counts [3]: -2.12
log2 fold change of degron read counts (compound: thalidomide): 0.139
